Laboratory results published in PubChem BioAssay (NCATS).
“And” between values parts separate entries of the source, which are not always exact repeats. Equal values may be shown once. Inconclusive results are not listed. The source made the active and inactive calls. Unless noted, calls come from the whole dose curve; as a rule, active = well fitted curve in either direction with a large enough effect (not every such curve was filed as active); inconclusive = small, poorly fitted or top-dose-only effect, or another doubt; inactive = flat fitted curve, though single readings scatter.

Assays:
[1] = AP1 Signaling Pathway (AID 357); conditions: ME-180 AP-1-bla reporter, EGF-induced, beta-lactamase ratio, 5 h;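 note: ME-180 reporter cells stimulated with EGF at its EC50 level; % is set by controls: 0 for no effect and ±100 for the full control effect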
Procedure, shortened: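 AP-1-bla ME-180 cells, Opti-MEM + 0.5% dialyzed FBS, plated overnight 37 °C. Cpd titration + EC50 EGF, 5 h 37 °C. CCF4 2.5 h RT; ex 405, em 460/530 ratio → %activity, AC50.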

[2] = target: Cytochrome P450 1A2 (Homo sapiens) (UniProt P05177); assay: p450-cyp1a2 (AID 410; calls by dose curve; note: potency is the fitted concentration of half-maximal effect;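 for activity change, negative = inhibition: -100% = full effect of reference inhibitor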); conditions: recombinant CYP1A2, luciferin-ME demethylation, luminescence; series mostly up to 25.6 µM
Procedure, shortened: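 Luminescent readout of luciferin formed from Luciferin-ME by human CYP1A2; data normalized against complete inhibition by 57 uM furafylline. Enzyme 20nM, substrate 100uM at Km, 100mM KPO4 buffer, 60 min reaction at room temperature.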

[3] = NFAT Signaling Pathway (AID 444); conditions: Jurkat NFAT-bla M1, carbachol, beta-lactamase ratio, 5 h;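 note: carbachol stimulus at about its EC50 of 1 µM final; % is set by controls: 0 for no effect and ±100 for the full control effect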
Procedure, shortened: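 Jurkat cells carrying an NFAT-driven β-lactamase reporter and co-transfected muscarinic M1 receptor were treated with compound plus carbachol (1 uM final, an EC50 level) for 5 h at 37 °C. CCF4 loading followed for 1 h at RT; 460/530 nm ratio gave %activity.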

[4] = Stat Signaling Pathway (AID 446); conditions: ME-180 SIE beta-lactamase reporter, IL-6 stimulated, 5 h;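 note: ME-180 cervical cancer cells given 40 pM IL-6 alongside compound; SIE-controlled beta-lactamase reporter measured as 460/530 nm FRET emission ratio; % is set by controls: 0 for no effect and ±100 for the full control effect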
Procedure, shortened: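 ME-180 SIE-bla cells; overnight plating; cpd + IL-6 40 pM, 5 h, 37 C; LiveBLAzer 2.5 h RT; 460/530 nm emission ratio. Normalized to 300 pM IL-6 and 125 nM JAK inhibitor controls.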

[5] = target: Glucocorticoid receptor (Homo sapiens) (UniProt P04150); assay: GR-GFP Redistribution (AID 450;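 active = compounds whose dose series gives a full or clear partial fitted curve of increased nuclear translocation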; note: potency is the fitted concentration of half-maximal effect); conditions: U2OS GR-GFP nuclear translocation, laser cytometry, 2 h
[6] = target: Glucocorticoid receptor (Homo sapiens) (UniProt P04150); assay: GR-EFC Redistribution (AID 451; calls by dose curve; note: potency is the fitted concentration of half-maximal effect); conditions: CHO-K1 GR-EFC translocation, beta-gal luminescence, 2 h
Procedure, shortened: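 CHO-K1 cells stably expressing nuclear-localized β-gal enzyme acceptor and GR fused C-terminally to the enzyme donor fragment; ligand-driven nuclear translocation restores β-gal by complementation. Compounds titrated up to 46 uM final, 2 h at 37 °C; luminescence read.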

[7] = target: Mitogen-activated protein kinase 10 (Mus musculus) (UniProt Q61831); assay: JNK3 AlphaScreen Assay (AID 530); conditions: JNK3 lysate, c-Jun phosphorylation; series mostly up to 25.6 µM;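 note: kinase came from lysate of stimulated human HepG2 cells; signal reports phosphorylation of biotinylated GST-cJun 1-79 at Ser73 with 10 µM ATP; % is set by controls: 0 for no effect and ±100 for the full control effect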
Procedure, shortened: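 Inhibitors reduce antibody binding to phosphorylated biotin-cJun, lowering AlphaScreen luminescence. Lysates from HepG2 cells pre-activated by IL-1beta plus TNF-alpha supplied JNK3; compounds were titrated.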

[8] = Cell Viability - BJ (AID 421; calls by dose curve;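 note: potency is the fitted concentration of half-maximal effect; cells exposed to compound for 40 hours at 37 °C before readout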); conditions: BJ fibroblast viability, qHTS
Procedure, shortened: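 Luminescent ATP signal (CellTiter-Glo, 20 min at room temperature) served as the read-out of viable BJ cells after 40 hours of compound treatment. Responses were scaled between DMSO and 100 uM tamoxifen, and AC50 values were obtained by Hill modeling.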

[9] = Cell Viability - Jurkat (AID 426;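 active = dose-dependent loss of cell ATP signal giving a full or clear fitted curve, ranked by lower potency value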; note: potency is the fitted concentration of half-maximal effect); conditions: qHTS
Procedure, shortened: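 qHTS, 1536-well; Jurkat E6-1, 5000 cells/well, complete medium; cpd 40 hr, 37 °C; CellTiter-Glo 20 min RT; luminescence. AC50 by Hill fit.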

[10] = Cell Viability - Hek293 (AID 427;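 active = compounds whose dose-response curve shows a full or clear partial loss of cell viability, called from curve shape rather than a numeric limit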;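 note: potency is the fitted concentration of half-maximal effect; cells exposed to compound for 40 hours at 37 °C before reading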); conditions: qHTS
Procedure, shortened: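 Luminescent ATP read-out (CellTiter-Glo, 20 min RT) after 40 hr compound exposure at 37 °C in complete medium. Signal normalized to DMSO (basal) and 100 uM tamoxifen (100% inhibition); concentration-response fitted with the standard Hill equation to give AC50.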

[11] = Cell Viability - HepG2 (AID 433; calls by dose curve;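 note: potency is the fitted concentration of half-maximal effect; potency for ATP loss meaning cytotoxicity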); conditions: qHTS
Procedure, shortened: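 In this qHTS format, a 40 h, 37 °C compound incubation of HepG2 cells in complete medium precedes a 20 min CellTiter-Glo step at room temperature. Tamoxifen and doxorubicin serve as positive controls; Hill-equation fits yield AC50.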

[12] = Cell Viability - MRC5 (AID 434; calls by dose curve;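 note: potency is the fitted concentration of half-maximal effect; potency reflects cytotoxicity seen as loss of intracellular ATP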); conditions: MRC5 lung fibroblast viability, qHTS
Procedure, shortened: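 MRC5 normal human lung fibroblasts (1500/well) were treated with compounds for 40 hr at 37 °C in complete medium, and viable cells were measured as intracellular ATP by CellTiter-Glo luminescence. AC50 came from Hill fits, normalized to DMSO and 100 uM tamoxifen.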

[13] = Cell Viability - SK-N-SH (AID 435; calls by dose curve;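 note: potency is the fitted concentration of half-maximal effect; compound exposure lasted 40 h at 37 °C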); conditions: SK-N-SH neuroblastoma cell viability qHTS
Procedure, shortened: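 Human neuroblastoma line, 40 h exposure at 37 °C, ATP quantified via luciferase luminescence; DMSO and 100 uM tamoxifen define 0 and 100% inhibition for AC50 fitting.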

[14] = Cell Viability - N2a (AID 540; active = well fitted cell-killing curve with a large enough effect; note: potency is the fitted concentration of half-maximal effect; nearly all actives have a fitted effect of over 45% in size); conditions: N2a mouse neuroblastoma cell viability; activity change, negative = cytotoxicity: at 92.2 µM (top of the series)
Procedure, shortened: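 Luminescent ATP signal (CellTiter-Glo, 20 min at room temperature) served as the viability read-out after N2a cells were treated with compounds for 40 hours at 37 °C. Concentration-response data were fitted to the Hill equation for AC50.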

[15] = Cell Viability - H-4-II-E (AID 543; active = well fitted cell-killing curve with a large enough effect; note: potency is the fitted concentration of half-maximal effect; nearly all actives have a fitted effect of over 35% in size); conditions: H-4-II-E rat hepatoma viability; series mostly up to 92.2 µM
Procedure, shortened: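 Luminescent ATP signal (CellTiter-Glo) served as the viability read-out, with cytotoxicity seen as a concentration-dependent ATP drop. Cells were treated for 40 hours in complete medium. AC50 values derive from Hill-equation modelling.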

[16] = Cell Viability - SH-SY5Y (AID 544; active = well fitted cell-killing curve with a large enough effect; note: potency is the fitted concentration of half-maximal effect; nearly all actives have a fitted effect of over 55% in size); conditions: SH-SY5Y neuroblastoma cell viability; viability change, negative = cytotoxic: at 92.2 µM (top of the series)
Procedure, shortened: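 Luminescent ATP read-out (CellTiter-Glo) measures loss of viable SH-SY5Y neuroblastoma cells after 40 hr compound exposure at 37 °C. AC50 values derive from standard Hill modelling of qHTS concentration-response data.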

[17] = Cell Viability - Renal Proximal Tubule (AID 545; active = well fitted cell-killing curve with a large enough effect; note: potency is the fitted concentration of half-maximal effect; nearly all actives have a fitted effect of over 40% in size); conditions: renal proximal tubule cells viability, primary cells of rat origin; activity change, negative = cytotoxicity: at 91.7 µM (top of the series)
Procedure, shortened: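 In this qHTS format, normal rat kidney-derived proximal tubule cells in complete culture medium receive compound titrations, then sit 40 hours at 37 °C before luciferase-based ATP quantitation; potency is reported as AC50 from concentration-response curves.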

Cytochrome P450 1A2 (Homo sapiens), sequence (P05177 whole entry, looked up): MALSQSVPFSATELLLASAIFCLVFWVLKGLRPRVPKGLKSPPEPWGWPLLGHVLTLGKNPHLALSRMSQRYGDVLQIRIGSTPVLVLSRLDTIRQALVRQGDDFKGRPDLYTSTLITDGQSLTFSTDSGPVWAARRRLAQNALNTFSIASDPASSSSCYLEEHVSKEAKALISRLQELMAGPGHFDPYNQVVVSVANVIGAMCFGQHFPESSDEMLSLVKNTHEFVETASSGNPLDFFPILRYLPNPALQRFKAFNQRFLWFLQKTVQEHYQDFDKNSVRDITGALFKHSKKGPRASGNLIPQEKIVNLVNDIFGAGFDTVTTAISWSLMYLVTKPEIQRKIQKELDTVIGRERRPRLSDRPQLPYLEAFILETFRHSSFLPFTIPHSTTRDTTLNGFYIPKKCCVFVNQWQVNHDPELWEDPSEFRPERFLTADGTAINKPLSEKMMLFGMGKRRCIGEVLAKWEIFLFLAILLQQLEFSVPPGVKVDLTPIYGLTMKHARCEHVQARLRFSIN
Glucocorticoid receptor (Homo sapiens), sequence (P04150 whole entry, looked up, the tested form may be a part): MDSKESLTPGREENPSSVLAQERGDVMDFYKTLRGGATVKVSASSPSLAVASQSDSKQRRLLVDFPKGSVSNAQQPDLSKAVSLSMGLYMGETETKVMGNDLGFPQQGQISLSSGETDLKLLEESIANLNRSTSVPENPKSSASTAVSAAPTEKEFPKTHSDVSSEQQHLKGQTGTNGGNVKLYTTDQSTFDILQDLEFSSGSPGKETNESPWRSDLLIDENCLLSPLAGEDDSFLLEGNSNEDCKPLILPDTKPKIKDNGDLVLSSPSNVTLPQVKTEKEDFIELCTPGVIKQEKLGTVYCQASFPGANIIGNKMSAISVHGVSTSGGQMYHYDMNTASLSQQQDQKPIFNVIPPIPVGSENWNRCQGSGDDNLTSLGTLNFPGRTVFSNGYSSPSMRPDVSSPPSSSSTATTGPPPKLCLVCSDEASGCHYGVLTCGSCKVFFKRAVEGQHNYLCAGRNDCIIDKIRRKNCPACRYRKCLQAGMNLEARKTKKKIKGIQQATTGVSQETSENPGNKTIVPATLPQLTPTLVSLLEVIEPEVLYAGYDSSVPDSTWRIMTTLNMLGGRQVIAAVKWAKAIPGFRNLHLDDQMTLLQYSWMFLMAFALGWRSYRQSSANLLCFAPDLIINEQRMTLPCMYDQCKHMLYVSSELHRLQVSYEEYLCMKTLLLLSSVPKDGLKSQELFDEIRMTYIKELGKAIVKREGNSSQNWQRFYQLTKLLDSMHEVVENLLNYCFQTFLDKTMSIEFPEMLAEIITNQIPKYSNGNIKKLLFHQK

Oc1cc(O)c2c(c1)O[C@H](c1ccc(O)c(O)c1)[C@H](O)C2
inactive: activity change, negative = inhibition ([1]; at 17.2 µM (top of the series)) 10.1% and 0.263% | activity change, negative = inhibition ([1]; at 38 µM (top of the series)) -5.09% | Potency [2] | activity change, negative = inhibition ([3]; at 17.2 µM (top of the series)) -6.82% and 0.191% | activity change, negative = inhibition ([3]; at 38 µM (top of the series)) -2.11% | activity, negative = inhibition ([4]; at 17.2 µM (top of the series)) -2.66% and 0.865% | activity, negative = inhibition ([4]; at 38 µM (top of the series)) -26.7% | Potency [5] > 46 µM and > 20.6 µM | Potency [6] > 46 µM and > 20.6 µM | outcome [7]

CCCCOc1cc(C(=O)NCCN(CC)CC)c2ccccc2n1
active: Potency [2] 5.01 µM
inactive: activity change, negative = inhibition ([1]; at 17.2 µM (top of the series)) 13.7% and 13.1% and 14.9% | activity change, negative = inhibition ([3]; at 17.2 µM (top of the series)) 3.91% and -0.708% and -6.28% | activity, negative = inhibition ([4]; at 17.2 µM (top of the series)) 0.235% and -1.92% and -8.41% | Potency [5] > 20.6 µM | Potency [6] > 20.6 µM | outcome [7]

COc1cccc2c1C(=O)c1c(O)c3c(c(O)c1C2=O)C[C@@](O)(C(C)=O)C[C@@H]3O[C@H]1C[C@H](N)[C@H](O)[C@H](C)O1
inactive: Potency [5] > 46 µM and > 20.6 µM | Potency [6] > 46 µM
active: activity change, negative = inhibition ([1]; at 17.2 µM (top of the series)) -116% | Potency [2] 31.6 µM | Potency [8] 4.61 µM | Potency [9] 21.8 nM | Potency [10] 7.23 nM | Potency [11] 49.7 µM | Potency [12] 19.5 µM | Potency [13] 14.1 nM | activity change, negative = inhibition ([3]; at 17.2 µM (top of the series)) -129% | activity, negative = inhibition ([4]; at 17.2 µM (top of the series)) -103% | Potency [14] 251 nM | Potency [15] 3.16 µM | Potency [16] 7.94 nM | Potency [17] 3.98 µM

NCCc1ccn[nH]1
inactive: activity change, negative = inhibition ([1]; at 17.2 µM (top of the series)) 2.73% | Potency [2] | activity change, negative = inhibition ([3]; at 17.2 µM (top of the series)) -6.22% | activity, negative = inhibition ([4]; at 17.2 µM (top of the series)) 4.55% | Potency [5] > 20.6 µM | Potency [6] > 20.6 µM | outcome [7]

CCN(CCCc1ccccc1)CCCc1ccccc1
active: Potency [2] 3.98 µM | activity change, negative = inhibition ([3]; at 17.2 µM (top of the series)) -87%
inactive: activity change, negative = inhibition ([1]; at 17.2 µM (top of the series)) 18.6% and 13.2% | activity, negative = inhibition ([4]; at 17.2 µM (top of the series)) 13.6% and 2.48% | outcome [7]

O=C1CCC(c2ccc(-n3ccnc3)cc2)=NN1
inactive: activity change, negative = inhibition ([1]; at 38 µM (top of the series)) 14.9% | activity change, negative = inhibition ([3]; at 38 µM (top of the series)) 3.77% | activity, negative = inhibition ([4]; at 38 µM (top of the series)) 9.57% | Potency [5] > 46 µM | Potency [6] > 46 µM | outcome [7]
active: Potency [2] 0.158 µM
